Results on 39 targets are retold here after the supplement of paper PMC10849652.

The full data set covers some 8,800 targets. This sample favours those with a hit. About 0.5% of all pairs of compound and target were hits. A number with no mark means an inactive call.

Sequence of UniProt P14314 (P14314 whole entry, looked up): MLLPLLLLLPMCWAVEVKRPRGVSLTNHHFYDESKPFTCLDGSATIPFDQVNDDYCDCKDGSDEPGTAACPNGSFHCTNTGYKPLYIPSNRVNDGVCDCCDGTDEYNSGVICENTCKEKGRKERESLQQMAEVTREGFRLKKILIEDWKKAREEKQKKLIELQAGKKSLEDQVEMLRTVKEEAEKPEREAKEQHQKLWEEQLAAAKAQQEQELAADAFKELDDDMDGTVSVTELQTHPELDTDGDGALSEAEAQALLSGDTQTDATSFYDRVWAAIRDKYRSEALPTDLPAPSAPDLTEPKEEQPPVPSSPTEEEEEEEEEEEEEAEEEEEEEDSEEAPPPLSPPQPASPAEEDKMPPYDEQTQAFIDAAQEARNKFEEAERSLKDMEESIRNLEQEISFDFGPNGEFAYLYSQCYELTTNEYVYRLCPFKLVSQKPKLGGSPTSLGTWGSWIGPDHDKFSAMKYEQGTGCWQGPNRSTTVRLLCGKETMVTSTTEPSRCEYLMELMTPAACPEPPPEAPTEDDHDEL
Sequence of UniProt P78356 (P78356 whole entry, looked up): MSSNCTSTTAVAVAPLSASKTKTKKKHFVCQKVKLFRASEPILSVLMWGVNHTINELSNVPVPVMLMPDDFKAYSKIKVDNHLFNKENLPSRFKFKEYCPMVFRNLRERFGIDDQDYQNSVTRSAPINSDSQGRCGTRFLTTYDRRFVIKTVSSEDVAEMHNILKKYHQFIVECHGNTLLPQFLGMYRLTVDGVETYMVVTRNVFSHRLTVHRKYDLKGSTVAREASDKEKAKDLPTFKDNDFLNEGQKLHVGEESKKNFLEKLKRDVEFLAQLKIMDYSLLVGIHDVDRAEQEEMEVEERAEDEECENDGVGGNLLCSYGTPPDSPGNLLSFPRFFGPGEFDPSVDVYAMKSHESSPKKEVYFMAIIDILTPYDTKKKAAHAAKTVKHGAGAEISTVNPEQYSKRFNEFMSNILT
Sequence of UniProt O94913 (O94913 whole entry, looked up): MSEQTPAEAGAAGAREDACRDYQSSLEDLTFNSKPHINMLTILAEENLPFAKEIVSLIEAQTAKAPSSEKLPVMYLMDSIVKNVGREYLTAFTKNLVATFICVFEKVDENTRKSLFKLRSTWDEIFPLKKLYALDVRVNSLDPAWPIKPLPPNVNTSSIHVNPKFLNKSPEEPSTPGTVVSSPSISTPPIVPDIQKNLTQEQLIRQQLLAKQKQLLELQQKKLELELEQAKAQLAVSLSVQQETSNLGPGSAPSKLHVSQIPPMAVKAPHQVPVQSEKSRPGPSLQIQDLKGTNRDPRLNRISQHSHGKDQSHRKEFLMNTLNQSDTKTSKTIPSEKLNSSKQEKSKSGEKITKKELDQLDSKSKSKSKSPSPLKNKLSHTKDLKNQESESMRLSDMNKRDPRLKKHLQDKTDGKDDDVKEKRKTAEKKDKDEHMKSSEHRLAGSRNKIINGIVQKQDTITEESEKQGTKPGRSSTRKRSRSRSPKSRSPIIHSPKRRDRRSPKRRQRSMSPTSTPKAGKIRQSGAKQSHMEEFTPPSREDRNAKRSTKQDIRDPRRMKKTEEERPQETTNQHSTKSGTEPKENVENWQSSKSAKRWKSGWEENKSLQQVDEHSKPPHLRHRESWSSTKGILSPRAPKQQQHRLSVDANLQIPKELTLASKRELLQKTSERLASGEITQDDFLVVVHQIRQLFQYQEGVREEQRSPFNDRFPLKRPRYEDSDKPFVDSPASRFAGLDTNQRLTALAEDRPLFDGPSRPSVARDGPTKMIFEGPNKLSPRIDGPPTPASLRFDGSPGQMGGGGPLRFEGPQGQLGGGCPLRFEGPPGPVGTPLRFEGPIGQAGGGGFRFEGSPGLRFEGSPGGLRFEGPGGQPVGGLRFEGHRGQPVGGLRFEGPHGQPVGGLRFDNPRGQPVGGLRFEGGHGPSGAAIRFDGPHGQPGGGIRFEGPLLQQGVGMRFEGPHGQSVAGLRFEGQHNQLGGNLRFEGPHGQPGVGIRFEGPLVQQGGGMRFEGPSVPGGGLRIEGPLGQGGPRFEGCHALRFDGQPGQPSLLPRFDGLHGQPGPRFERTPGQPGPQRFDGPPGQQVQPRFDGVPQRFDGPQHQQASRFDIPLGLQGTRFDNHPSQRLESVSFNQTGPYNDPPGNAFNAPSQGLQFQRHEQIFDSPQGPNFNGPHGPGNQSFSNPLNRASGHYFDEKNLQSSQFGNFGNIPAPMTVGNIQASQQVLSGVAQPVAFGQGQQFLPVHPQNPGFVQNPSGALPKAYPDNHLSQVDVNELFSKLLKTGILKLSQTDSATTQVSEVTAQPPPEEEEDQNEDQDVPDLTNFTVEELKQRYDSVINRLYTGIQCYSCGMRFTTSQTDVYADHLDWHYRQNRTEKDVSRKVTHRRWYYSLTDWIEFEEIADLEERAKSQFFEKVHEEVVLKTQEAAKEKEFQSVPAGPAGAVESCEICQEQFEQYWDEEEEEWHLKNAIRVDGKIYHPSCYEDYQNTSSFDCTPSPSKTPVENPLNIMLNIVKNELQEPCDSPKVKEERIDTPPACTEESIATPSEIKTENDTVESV
Sequence of UniProt Q12972 (Q12972 whole entry, looked up): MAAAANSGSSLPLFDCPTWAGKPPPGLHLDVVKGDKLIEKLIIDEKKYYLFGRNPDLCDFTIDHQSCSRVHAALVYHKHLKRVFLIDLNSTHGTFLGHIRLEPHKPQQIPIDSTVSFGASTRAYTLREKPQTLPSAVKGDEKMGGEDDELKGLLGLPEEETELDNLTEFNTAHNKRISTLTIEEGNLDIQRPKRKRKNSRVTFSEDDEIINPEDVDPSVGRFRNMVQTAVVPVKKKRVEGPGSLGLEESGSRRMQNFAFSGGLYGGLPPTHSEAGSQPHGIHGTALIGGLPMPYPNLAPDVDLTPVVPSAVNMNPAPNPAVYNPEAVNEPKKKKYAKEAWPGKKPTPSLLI
Sequence of UniProt Q8TEQ8 (Q8TEQ8 whole entry, looked up): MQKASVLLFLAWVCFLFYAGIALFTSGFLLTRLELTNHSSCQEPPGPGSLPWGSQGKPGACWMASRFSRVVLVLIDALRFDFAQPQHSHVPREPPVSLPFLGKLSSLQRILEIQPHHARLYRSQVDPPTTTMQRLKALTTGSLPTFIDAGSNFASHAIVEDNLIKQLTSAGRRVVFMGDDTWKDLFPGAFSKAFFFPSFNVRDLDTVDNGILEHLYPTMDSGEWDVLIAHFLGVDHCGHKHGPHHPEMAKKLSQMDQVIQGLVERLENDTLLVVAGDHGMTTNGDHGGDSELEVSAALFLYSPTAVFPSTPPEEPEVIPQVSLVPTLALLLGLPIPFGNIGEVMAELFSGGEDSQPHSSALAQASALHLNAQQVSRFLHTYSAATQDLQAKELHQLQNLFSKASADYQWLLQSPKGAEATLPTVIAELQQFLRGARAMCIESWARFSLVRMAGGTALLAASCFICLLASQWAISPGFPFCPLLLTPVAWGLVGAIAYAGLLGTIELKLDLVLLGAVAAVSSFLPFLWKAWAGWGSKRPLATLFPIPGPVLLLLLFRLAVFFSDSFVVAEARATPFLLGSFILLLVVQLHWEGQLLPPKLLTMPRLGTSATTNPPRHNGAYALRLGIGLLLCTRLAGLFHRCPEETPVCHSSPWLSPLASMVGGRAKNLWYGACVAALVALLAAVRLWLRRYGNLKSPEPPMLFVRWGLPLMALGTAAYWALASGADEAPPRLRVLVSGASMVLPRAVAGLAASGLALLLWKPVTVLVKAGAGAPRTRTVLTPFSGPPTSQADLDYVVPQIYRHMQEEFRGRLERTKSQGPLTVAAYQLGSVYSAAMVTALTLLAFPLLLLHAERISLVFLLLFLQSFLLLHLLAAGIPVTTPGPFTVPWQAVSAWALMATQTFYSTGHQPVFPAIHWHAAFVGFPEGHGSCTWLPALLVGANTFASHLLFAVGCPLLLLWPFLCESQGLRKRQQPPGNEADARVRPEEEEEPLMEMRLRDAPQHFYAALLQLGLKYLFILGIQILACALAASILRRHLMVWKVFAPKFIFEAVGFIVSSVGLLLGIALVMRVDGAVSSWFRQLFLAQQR
Sequence of UniProt Q99541 (Q99541 whole entry, looked up): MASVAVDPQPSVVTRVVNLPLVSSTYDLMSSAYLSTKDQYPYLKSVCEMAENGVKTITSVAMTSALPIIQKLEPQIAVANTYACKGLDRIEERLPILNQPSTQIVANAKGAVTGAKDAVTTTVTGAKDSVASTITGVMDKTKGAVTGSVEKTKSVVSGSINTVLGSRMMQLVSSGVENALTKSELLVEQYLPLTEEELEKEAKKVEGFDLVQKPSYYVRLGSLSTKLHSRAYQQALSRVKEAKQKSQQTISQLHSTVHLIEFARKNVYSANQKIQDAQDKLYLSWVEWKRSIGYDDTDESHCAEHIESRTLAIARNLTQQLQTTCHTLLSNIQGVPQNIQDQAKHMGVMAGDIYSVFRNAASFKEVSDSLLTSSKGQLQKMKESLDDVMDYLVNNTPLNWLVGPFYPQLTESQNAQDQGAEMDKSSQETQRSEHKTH
Sequence of UniProt Q93096 (Q93096 whole entry, looked up): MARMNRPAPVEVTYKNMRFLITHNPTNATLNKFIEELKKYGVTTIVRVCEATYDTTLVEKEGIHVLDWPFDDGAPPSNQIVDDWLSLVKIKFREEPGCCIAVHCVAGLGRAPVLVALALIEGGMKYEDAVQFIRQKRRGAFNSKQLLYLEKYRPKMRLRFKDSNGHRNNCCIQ
Sequence of UniProt P57721 (P57721 whole entry, looked up): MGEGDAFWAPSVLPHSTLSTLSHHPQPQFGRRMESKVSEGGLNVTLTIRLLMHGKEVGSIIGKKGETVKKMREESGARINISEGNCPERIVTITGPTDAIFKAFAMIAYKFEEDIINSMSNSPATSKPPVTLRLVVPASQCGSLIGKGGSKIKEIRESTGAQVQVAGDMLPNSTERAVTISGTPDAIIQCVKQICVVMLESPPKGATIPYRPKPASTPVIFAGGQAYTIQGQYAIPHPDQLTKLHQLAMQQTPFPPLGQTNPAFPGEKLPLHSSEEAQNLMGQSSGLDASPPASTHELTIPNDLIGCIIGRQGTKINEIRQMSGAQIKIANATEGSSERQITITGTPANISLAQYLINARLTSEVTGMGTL

Compound in the first test: Cc1cn(-c2cc(NC(=O)c3ccc(C)c(Nc4nccc(-c5cccnc5)n4)c3)cc(C(F)(F)F)c2)cn1 [nilotinib]
Kind of test: log2 fold change, soluble protein after heating vs DMSO (PISA); higher = thermal stabilisation; K562 lysate, 10 uM; active = over 0.2 and 3.5 SD of the protein, either way, in both replicates (recomputed). The procedure, abridged:
(§1)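 To prepare the extract, K562 pellets were dounce-homogenised in PBS pH 7.4 with 1 mM MgCl2, giving crude material at 1 mg/mL protein. This was treated with 10 μM compound for 30 min, then heated in aliquots for 3 min over 48°C-58°C before pooling and addition of NP-40 to 0.5% at 4°C. Centrifugation at 21,000xg for 90 min left soluble protein in the supernatant, which TMTpro 16plex LC-MS/MS quantified with equalised channel sums. Results are log-two fold changes in thermal stability compared with solvent controls, from duplicates.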
Consider PRAME (UniProt P78395), for which the log2 fold change was 0.028.
For PWP2 (UniProt Q15269), the log2 fold change is 0.016.
Regarding POLA1 (UniProt P09884), the log2 fold change was -0.022.
Still for that read-out and setting: with PCIF1 (UniProt Q9H4Z3) the figure was 0.018; with PGLS (UniProt O95336), 0.008.
On the same count and under the same terms, with PRKCSH isoform 2 (UniProt P14314) the figure was -0.004; with PIP4K2B (UniProt P78356), 0.032.
On to PPP1R8 (UniProt Q12972), for which the log2 fold change is 0.004.
For the target POLD1 (UniProt P28340), the log2 fold change was 0.029.
On the same count and under the same terms, with PIKFYVE (UniProt Q9Y2I7) the figure was 0.017; with PPP2CA (UniProt P67775), -0.009.
The same measure, in the same setting: with PLA2G4B isoform 6 (UniProt P0C869) the figure was -0.177.
On to PCBP2 isoform 3 (UniProt Q15366), for which the log2 fold change is 0.019.
The same measure, in the same setting: with PWP1 (UniProt Q13610) the figure was -0.016.
Take PPP3CA isoform 2 (UniProt Q08209): the log2 fold change was 0.241 (active).
With PMS1 (UniProt P54277), the log2 fold change was -0.022.
PIK3R1 (UniProt P27986): the log2 fold change is -0.041.
On the same count and under the same terms, with PKN1 isoform 2 (UniProt Q16512) the figure was -0.014; with PTPN2 (UniProt P17706), 0.
For PIK3R2 (UniProt O00459), the log2 fold change is 0.007.
On the same count and under the same terms, with PIK3CB (UniProt P42338) the figure was 0.015; with PRMT7 (UniProt Q9NVM4), 0.039; with PRKCSH (UniProt K7ELL7), -0.013.
In the case of PHGDH (UniProt O43175), the log2 fold change was 0.013.
Still for that read-out and setting: in the case of PRKACB isoform 2 (UniProt P22694) it was -0.076; in that of PTP4A1 (UniProt Q93096), -0.035; in that of PIP5K1A (UniProt Q99755), -0.091.
Still for that read-out and setting: with PFAS (UniProt O15067) the figure was 0.015; with PIGO (UniProt Q8TEQ8), -0.019; with PRKCSH (UniProt P14314), 0.01.
Take PCBP3 (UniProt P57721): the log2 fold change is 0.015.
With POGK (UniProt Q9P215), the log2 fold change was -0.04.
On to PMPCA (UniProt Q10713), for which the log2 fold change is 0.005.
The same measure, in the same setting: with PLIN2 (UniProt Q99541) the figure was 0.088.
Same read-out and setting: with POLR2M (UniProt P0CAP2) the figure was -0.033.
The same measure, in the same setting: in the case of PDCD6IP (UniProt Q8WUM4) it was 0.059; in that of PCF11 (UniProt O94913), -0.003; in that of PLXND1 (UniProt Q9Y4D7), -0.006.
For the target PPP4R2 (UniProt Q9NY27), the log2 fold change is 0.012.

Compound in another test: Cc1nc(Nc2n[nH]c3c2CN(C(=O)N[C@H](CN(C)C)c2ccccc2)C3(C)C)c2sccc2n1
The test is described as above. The procedure, abridged: as §1
With PRAME (UniProt P78395), the log2 fold change is 0.005.
For the target PWP2 (UniProt Q15269), the log2 fold change is -0.006.
On the same count and under the same terms, with POLA1 (UniProt P09884) the figure was -0.01; with PCIF1 (UniProt Q9H4Z3), -0.089.
Still for that read-out and setting: in the case of PGLS (UniProt O95336) it was -0.021.
Same read-out and setting: with PRKCSH isoform 2 (UniProt P14314) the figure was 0.099; with PIP4K2B (UniProt P78356), 0.024; with PPP1R8 (UniProt Q12972), -0.011.
For POLD1 (UniProt P28340), the log2 fold change is -0.004.
On the same count and under the same terms, with PIKFYVE (UniProt Q9Y2I7) the figure was -0.017.
As for PPP2CA (UniProt P67775), the log2 fold change was 0.037.
The same measure, in the same setting: in the case of PLA2G4B isoform 6 (UniProt P0C869) it was 0.259; in that of PCBP2 isoform 3 (UniProt Q15366), -0.012.
Still for that read-out and setting: in the case of PWP1 (UniProt Q13610) it was 0.009; in that of PPP3CA isoform 2 (UniProt Q08209), 0.121; in that of PMS1 (UniProt P54277), 0.
As to PIK3R1 (UniProt P27986), the log2 fold change was -0.072.
For PKN1 isoform 2 (UniProt Q16512), the log2 fold change is -0.098.
On to PTPN2 (UniProt P17706), for which the log2 fold change was 0.026.
PIK3R2 (UniProt O00459): the log2 fold change was -0.006.
Same read-out and setting: in the case of PIK3CB (UniProt P42338) it was 0.021; in that of PRMT7 (UniProt Q9NVM4), -0.01; in that of PRKCSH (UniProt K7ELL7), -0.163.
On the same count and under the same terms, with PHGDH (UniProt O43175) the figure was -0.025.
Still for that read-out and setting: with PRKACB isoform 2 (UniProt P22694) the figure was 0.818 (active); with PTP4A1 (UniProt Q93096), 0.005.
Turning to PIP5K1A (UniProt Q99755), the log2 fold change was 0.011.
PFAS (UniProt O15067): the log2 fold change is -0.023.
Still for that read-out and setting: in the case of PIGO (UniProt Q8TEQ8) it was 0.055.
Same read-out and setting: with PRKCSH (UniProt P14314) the figure was 0.016; with PCBP3 (UniProt P57721), -0.022; with POGK (UniProt Q9P215), 0.005.
In the case of PMPCA (UniProt Q10713), the log2 fold change is 0.052.
Take PLIN2 (UniProt Q99541): the log2 fold change is -0.012.
The same measure, in the same setting: with POLR2M (UniProt P0CAP2) the figure was -0.014.
The same measure, in the same setting: in the case of PDCD6IP (UniProt Q8WUM4) it was -0.045; in that of PCF11 (UniProt O94913), -0.001.
The same measure, in the same setting: with PLXND1 (UniProt Q9Y4D7) the figure was 0.043; with PPP4R2 (UniProt Q9NY27), 0.018.
